Assay outcomes (PubChem)
Fam108B counter: Fam108B inhibition, counter-screen for RBBP9 inhibitors. AID 1947. 0.33% of 300,000 active. inhibition, % at 9.51 µM. recombinant Fam108B, FP-Rh probe fluorescence polarization;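 active = inhibition above the screen mean inhibition plus 3 SD, computed separately per campaign, cut at about 18% in these data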;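 also: inhibitors lower polarization as less probe binds the enzyme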
PME-1 inh: blocks human protein phosphatase methylesterase 1. 0.53% of 320,000 active. recombinant PME-1, FP-Rh probe fluorescence polarization. inhibition, % at 5.9 µM. Q9Y570;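 active = inhibition above the campaign mean of all compounds plus 3 SD, cut at about 26% in these data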;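 also: competitive labeling of PME-1 active site by serine hydrolase directed probe; inhibitors block probe labeling so polarization falls and inhibition rises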
LYPLA2 inh: LYPLA2 (human) inhibition in PME1 counter-screen; 0.38% of 320,000 active; inhibition, % at 5.9 µM; recombinant LYPLA2, FP-Rh probe fluorescence polarization; O95372; AID 2177;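 active = inhibition above the screen-wide mean plus 3 SD, limit set per campaign, cut at about 26% in these data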
Target sequence (O95372 whole entry, looked up): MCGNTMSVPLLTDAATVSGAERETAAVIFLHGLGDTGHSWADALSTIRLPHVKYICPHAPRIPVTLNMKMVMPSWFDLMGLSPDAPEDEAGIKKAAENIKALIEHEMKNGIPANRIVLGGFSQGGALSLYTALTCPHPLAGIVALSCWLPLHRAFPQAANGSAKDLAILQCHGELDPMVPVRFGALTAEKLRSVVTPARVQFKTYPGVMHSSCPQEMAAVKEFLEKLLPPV
PAD4 inh: inhibitors of human PAD4; 0.41% of 330,000 active; Q9UM07; AID 485272; recombinant PAD4, RCA probe fluorescence polarization; inhibition, % at 6.36 µM;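 active = percent inhibition above a cutoff equal to the mean of all tested compounds plus 3 SD, cut at about 15% in these data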
GSTO1 inh: blocks human GSTO1 in RBBP9 counter-screen; recombinant GSTO1, activity-based probe fluorescence polarization; 1.1% of 300,000 active; inhibition, % at 5.96 µM;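 active = inhibition above the campaign mean inhibition plus 3 SD, cut at about 35% in these data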
LYPLA1 inh: LYPLA1 (human) inhibition in PME1 counter-screen; inhibition, % at 5.9 µM; AID 2174; O75608; 0.16% of 320,000 active; recombinant LYPLA1, FP-Rh probe fluorescence polarization;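 active = inhibition above the mean of all tested compounds plus 3 SD, set per campaign, cut at about 14% in these data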;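 also: inhibitors block serine hydrolase probe labeling of LYPLA1 so polarization falls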
Target sequence (O75608 whole entry, looked up): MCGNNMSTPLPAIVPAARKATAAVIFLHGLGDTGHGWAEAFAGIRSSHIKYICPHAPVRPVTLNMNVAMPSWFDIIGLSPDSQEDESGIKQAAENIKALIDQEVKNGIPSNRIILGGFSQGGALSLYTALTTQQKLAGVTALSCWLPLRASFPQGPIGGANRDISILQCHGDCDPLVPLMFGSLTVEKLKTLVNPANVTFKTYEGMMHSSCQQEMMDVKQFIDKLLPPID
Fam108b confirm: confirmation of mouse Fam108b serine hydrolase inhibitors; shares compounds with Fam108B counter; 44% of 930 active; recombinant Fam108b, FP-Rh probe fluorescence polarization; inhibition, % at 9.51 µM; AID 1978;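 active = inhibition above a limit from the primary screen, the mean over all compounds plus 3 SD, cut at about 19% in these data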;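 also: inhibitors free the probe so polarization falls as inhibition rises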
Fam108b ABPP HTS: mouse ABHD17B inhibition. 44% of 260 active. shares compounds with Fam108B counter. recombinant Fam108b, gel-based ABPP, fluorophosphonate probe. inhibition, % at 20 µM; in the data active = inhibition above about 40%
Each line names hits and unclear results; the compound was inactive in the other large screens (follow-up assays come after a bar, where shown). Sampled rows, rich in hits. Any-hit rate of the full collection: about 1.8%.

COc1ccc(CC(=O)Nc2ccc(C(N)=O)cc2)cc1	none
Cc1c(O)ccc(/C(Cc2ccc3ccccc3n2)=N\O)c1O	Fam108B counter 25, PME-1 inh 50 | Fam108b confirm 29
COc1ccc(N(CCOc2ccccc2)S(=O)(=O)c2ccccc2)cc1	none (no result: Fam108B counter, GSTO1 inh)
COc1cc2c(cc1OC)C(C1C(=O)CCCC1=O)N(C(=O)CCl)CC2 (centres undefined)	none
O=C(NN=C1CCN(Cc2ccccc2)CC1)c1cc2ccccc2cc1O	Fam108B counter 33.5, PME-1 inh 29.0 | Fam108b confirm inactive
CCOC(=O)[C@H]1[C@H]2COc3ccccc3[C@@H]2N2C(=O)c3ccc(C)cc3NC(=O)[C@@]12C	none
Cc1[nH]n(C(N)=S)c(=O)c1N=Nc1ccccc1C(F)(F)F	Fam108B counter 24 | Fam108b confirm 27
CC(C)NC(=O)COc1coc(CN2CCN(c3ccccc3F)CC2)cc1=O	none
Oc1ccc(N=Cc2ccc(O)c(O)c2)cc1	Fam108B counter 36, PME-1 inh 47, GSTO1 inh 88 | Fam108b confirm inactive
O=C(Nc1cccc(Cl)c1)Nc1ccc2c(c1)OCO2	Fam108B counter 19.1 | Fam108b confirm inactive
CC1=CC(C)(C)N(C(=O)CCl)c2cc(C)ccc21	none
C=CCOc1cccc(/C=N/NC(=O)CC(=O)NC2CCCCC2)c1	none
COc1ccc(C(=O)N/N=C(\C)c2ccc3c(c2)C2C=CCC2C(c2ccccc2)N3)cc1 (centres undefined)	Fam108B counter 20 | Fam108b confirm inactive
COc1ccc(C=NNC(=O)c2ccc(O)cc2)cc1CN1CCCc2ccccc21	none (no result: Fam108B counter, PME-1 inh, LYPLA2 inh, PAD4 inh, GSTO1 inh, LYPLA1 inh) | Fam108b ABPP HTS 90
O=C(CNc1cccc2ccccc12)N/N=C/c1cccc(Oc2ccccc2)c1	Fam108B counter 33, PME-1 inh 36 | Fam108b confirm inactive
CC(=O)N1CCc2cc(S(=O)(=O)CCC(=O)Nc3cc(C)cc(C)c3)ccc21	none
CCCCOc1[nH]c2nc(-c3ccco3)n(Cc3ccco3)c(=N)c2c1C#N	Fam108B counter 20 | Fam108b confirm inactive
COc1ccc(C(=O)OCC(=O)NCC2CCCO2)c(F)c1 (centres undefined)	none (no result: Fam108B counter, GSTO1 inh)
COc1ccc(NN=C(C=NO)C(=O)c2ccc(OC)cc2)cc1	none (no result: Fam108B counter, PME-1 inh, LYPLA2 inh, PAD4 inh, GSTO1 inh, LYPLA1 inh) | Fam108b ABPP HTS inactive
COC(=O)N/N=C/c1cn(Cc2ccccc2F)c2ccccc12	none
CN(C)c1ccc(NC(=O)CSc2nnc(-c3ccco3)c(-c3ccco3)n2)cc1	none
Cc1onc(-c2c(Cl)cccc2Cl)c1C(=O)Nc1nccs1	none
CSC1=NSC2=NC(=O)/C(=C/c3coc4ccc(O)cc4c3=O)C(=N)N12	Fam108B counter 28 | Fam108b confirm inactive
CCCCCCC(=O)N(O)C1CC(=O)N(c2ccc(Br)cc2)C1=O (centres undefined)	none
NNc1nc2c(-c3ccc(Cl)cc3)nnn2c2ccccc12	Fam108B counter 54.9 | Fam108b confirm 64.8 | Fam108b ABPP HTS inactive
CCOC(=O)c1nc2ccccc2nc1C	none
O=C(NN1C(=O)/C(=C/c2ccc(O)c([N+](=O)[O-])c2)SC1=S)c1ccccc1Cl	Fam108B counter 25 | Fam108b confirm 20
Cc1ccc(C)c(COc2coc(CN3CCN(C(=O)c4ccco4)CC3)cc2=O)c1	none
O=C1Nc2ccc(Br)cc2C12NNc1ccccc1O2 (centres undefined)	Fam108B counter 21.0, PME-1 inh 37.8 | Fam108b confirm inactive
COc1ccc(/C=N/NC(=O)c2ccc(O)cc2)cc1CN1CCCc2ccccc21	Fam108B counter 27, PME-1 inh 27 | Fam108b confirm 33
Cc1ccc(-c2csc3nc(C(C)C)oc(=O)c23)c(C)c1	Fam108B counter 67 | Fam108b confirm 66 | Fam108b ABPP HTS 50
CC1(C)CC(=O)C2=C(C1)NC1=C(C(=O)c3ccccc31)C2c1cc([N+](=O)[O-])ccc1O (centres undefined)	Fam108B counter 21 | Fam108b confirm inactive
Fc1ccccc1/C=N/Nc1nn[nH]n1	none
COc1cccc(CN2CCN(CC(=O)NCCc3ccccc3)CC2)c1	none
CCN(CC)c1ccc(/C=N/NC(=O)c2c[nH]c3ccccc23)cc1	Fam108B counter 23 | Fam108b confirm inactive
O=C(Oc1ccc(-c2cnc3ccccc3n2)cc1)c1cc([N+](=O)[O-])ccc1Cl	none
COc1ccc(OC)c(/C=N/NC(=O)c2cc3c(OC)c(OC)ccc3[nH]2)c1	Fam108B counter 19, PME-1 inh 31 | Fam108b confirm inactive
COc1cccc(CNC(=O)CN2C(=O)COc3ccc(S(=O)(=O)N4CCOCC4)cc32)c1	none
Cc1sc2ncnc(N/N=C/c3ccccc3O)c2c1C	Fam108B counter 19 | Fam108b confirm inactive
O=c1oc(-c2cccs2)nc2c1cnn2-c1ccccc1	Fam108B counter 20 | Fam108b confirm 23
C/C(=N\NC(=O)c1cc2ccccc2cc1O)c1cccs1	Fam108B counter 19 | Fam108b confirm inactive
COC(=O)c1cc(C)cc(=O)o1	none
COc1ccc(Cn2c(O)c(C=Nc3ccc(O)cc3)c3ccccc3c2=O)cc1	Fam108B counter 31 | Fam108b confirm inactive
CC(C)C1=Nc2cccc3cccc(c23)N1	none
NC(=O)c1c(NC(=O)c2ccco2)sc2c1CCC2	none
O=[N+]([O-])c1ccc(Oc2ccc(S(=O)(=O)Nc3ccccc3)cc2)cc1	none
O=C(Nc1ccc2[nH]c(=S)sc2c1)Nc1ccccc1F	Fam108B counter 26, PME-1 inh 78 | Fam108b confirm 49 | Fam108b ABPP HTS 90
C/C(=N\Nc1ccc(S(=O)(=O)Nc2ccc(Cl)cc2)cc1[N+](=O)[O-])c1ccc(N2CCOCC2)cc1	Fam108B counter 35 | Fam108b confirm inactive
CCc1ccc(NC(=O)C2C3CCC(O3)C2C(=O)O)cc1 (centres undefined)	none
Cc1c(O)ccc(C=NNc2nc(-c3cccnc3)nc3ccccc23)c1O	none (no result: Fam108B counter, PME-1 inh, LYPLA2 inh, PAD4 inh, GSTO1 inh, LYPLA1 inh) | Fam108b ABPP HTS 60
COc1ccc2nc(NC(=O)C3CC(=O)N(c4ccccc4)C3)sc2c1 (centres undefined)	none
